The nature of experiment [1]: qHTS assay to test for compound auto fluorescence at 535 nm (green) in HEK293 cells (AID 720680). A general note: qHTS replaces the single test concentration by a dilution series.
Experiment [2] is described as follows: qHTS assay to test for compound auto fluorescence at 460 nm (blue) in HEK293 cell free culture (AID 720681). The method in brief: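 Test compounds were pinned into cell-free culture medium (DMEM with 10% FBS) and fluorescence was read directly at Ex/Em 405/460 nm. Signals were expressed as fluorescence equivalents of triamterene, with DMSO vehicle as control.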

The nature of experiment [3]: qHTS assay to test for compound auto fluorescence at 535 nm (green) in HEK293 cell free culture (AID 720682). The method in brief: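 Fluorescein serves as the green reference fluorophore; each compound's intrinsic emission at 535 nm (excitation 485 nm) is reported as an equivalent amount of that dye, measured in serum-containing DMEM without cells.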
A short description of experiment [4]: qHTS assay to test for compound auto fluorescence at 590 nm (red) in HEK293 cell free culture (AID 720683). The method in brief: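 Tox21 10K library compounds were pinned into cell-free DMEM with 10% FBS and fluorescence was read at excitation 540 nm. Activity is expressed as Rose Bengal sodium equivalency.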
Experiment [5] is described as follows: qHTS assay to test for compound auto fluorescence at 590 nm (red) in HepG2 cell free culture (AID 720684). The method in brief:
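Measured in medium alone (MEM containing 10% FBS) following pintool addition of compound; emission at 590 nm with 540 nm excitation, referenced to Rose Bengal sodium.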

Experiment [6] is described as follows: qHTS assay to test for compound auto fluorescence at 460 nm (blue) in HepG2 cell free culture (AID 720685). The method in brief:
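Compound (23 nL) or DMSO pinned into cell-free MEM with 10% FBS; blue fluorescence read at 405/460 nm excitation/emission, expressed as auto-fluorescence equivalency to triamterene.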

Experiment [7] is described as follows: qHTS assay to test for compound auto fluorescence at 535 nm (green) in HepG2 cell free culture (AID 720686).
Experiment [8] can be described thus: qHTS assay to test for compound auto fluorescence at 460 nm (blue) in HepG2 cells (AID 720687). The essentials: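 Cells (2,000/well in MEM with 10% FBS) attached overnight at 37 C, then were exposed to compound or DMSO for 1 hr at 37 C, 5% CO2. Fluorescence read at Ex/Em 405/460 nm, expressed as triamterene-equivalent signal.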
Experiment [9] has as its target Glucocorticoid receptor (Homo sapiens) (UniProt P04150). Put plainly: qHTS assay to identify small molecule agonists of the glucocorticoid receptor (GR) signaling pathway (AID 720691; active = well fitted activation curve with a large enough effect in the signal ratio in the repeat runs, not every such curve was filed as active; the % refers to the signal ratio). The method in brief:
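Reporter read-out: fluorescence intensity following 2 h room-temperature LiveBLAzer B/G FRET substrate loading. Prior step: GR-bla HeLa cells held 4 h, then treated 18 h at 37 C.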

The nature of experiment [10]: qHTS assay for identifying genotoxic compounds that show differential cytotoxicity against isogenic chicken DT40 cell lines with known DNA damage response pathways - wild type cell line (AID 743012). Note: nearly all actives have a fitted effect of over 60% in size. Note: potency is the fitted concentration of half-maximal effect. The essentials: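 Using parental DT40 (300 cells/well), compounds delivered in DMSO incubate 40 h at 37 C/5% CO2. CellTiter-Glo reagent then stands 30 min at room temperature, and luminescence gives cell viability.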

Experiment [11] in a line: qHTS assay for identifying genotoxic compounds that show differential cytotoxicity against isogenic chicken DT40 cell lines with known DNA damage response pathways - Rev3 mutant cell line (AID 743014). Note: nearly all actives have a fitted effect of over 55% in size. Note: potency is the fitted concentration of half-maximal effect.
A short description of experiment [12]: qHTS assay for identifying genotoxic compounds that show differential cytotoxicity against isogenic chicken DT40 cell lines with known DNA damage response pathways - Rad54/Ku70 mutant cell line (AID 743015). Note: nearly all actives have a fitted effect of over 60% in size. Note: potency is the fitted concentration of half-maximal effect.
The nature of experiment [13]: qHTS assay to identify small molecule antagonists of the androgen receptor (AR) signaling pathway - cell viability counter screen (AID 743033; note: nearly all actives have a fitted effect of over 45% in size).
The nature of experiment [14]: qHTS assay to identify small molecule antagonists of the androgen receptor (AR) signaling pathway using the MDA cell line - cell viability counter screen (AID 743041; note: nearly all actives have a fitted effect of over 45% in size). The essentials:
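Viability counter screen run alongside the AR antagonist reporter: cells seeded 5 h before compound, R1881 added, 16 h incubation at 37C without CO2, fluorescent CellTiter-Fluor signal quantified.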

Experiment [15] is described as follows: qHTS assay to identify small molecule antagonists of the thyroid receptor (TR) signaling pathway - cell viability counter screen (AID 743064). Note: nearly all actives have a fitted effect of over 50% in size. Note: potency is the fitted concentration of half-maximal effect. The essentials:
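Fluorescence from CellTiter-Fluor, added after 23.5 h exposure at 37 °C, reported viability of GH3.TRE-Luc cells co-treated with compound and 1 nM T3. Measured in the same wells as the luciferase TR readout.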

Experiment [16] is described as follows: qHTS assay to identify small molecule antagonists of the glucocorticoid receptor (GR) signaling pathway - cell viability counter screen (AID 720693). Note: nearly all actives have a fitted effect of over 55% in size.
For experiment [17], the target named is Glucocorticoid receptor (Homo sapiens) (UniProt P04150). Briefly: qHTS assay to identify small molecule antagonists of the glucocorticoid receptor (GR) signaling pathway (AID 720692; active = well fitted inhibition curve with a large enough effect in the signal ratio in the repeat runs, not every such curve was filed as active; the % refers to the signal ratio). The method in brief:
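Dexamethasone (5 nM final) stimulated a stably integrated GRE-beta-lactamase reporter in HeLa cells during 18 h co-incubation with compounds; signal was quantified as fluorescence intensity of B/G FRET substrate after 2 h.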

Structures are written as SMILES. Unmarked numbers belong to inactive results. Records with an inconclusive call do not appear. The source made the active and inactive calls. Unless noted, calls come from the whole dose curve; as a rule, active = well fitted curve in the direction sought with a large enough effect in the repeat runs; inconclusive = weak or mixed curves; inactive = no such curve, though single readings can be large; an effect the other way counts as inactive or inconclusive.
% is set by controls: 0 for no effect and ±100 for the full control effect.

Glucocorticoid receptor (Homo sapiens), sequence (P04150 whole entry, looked up): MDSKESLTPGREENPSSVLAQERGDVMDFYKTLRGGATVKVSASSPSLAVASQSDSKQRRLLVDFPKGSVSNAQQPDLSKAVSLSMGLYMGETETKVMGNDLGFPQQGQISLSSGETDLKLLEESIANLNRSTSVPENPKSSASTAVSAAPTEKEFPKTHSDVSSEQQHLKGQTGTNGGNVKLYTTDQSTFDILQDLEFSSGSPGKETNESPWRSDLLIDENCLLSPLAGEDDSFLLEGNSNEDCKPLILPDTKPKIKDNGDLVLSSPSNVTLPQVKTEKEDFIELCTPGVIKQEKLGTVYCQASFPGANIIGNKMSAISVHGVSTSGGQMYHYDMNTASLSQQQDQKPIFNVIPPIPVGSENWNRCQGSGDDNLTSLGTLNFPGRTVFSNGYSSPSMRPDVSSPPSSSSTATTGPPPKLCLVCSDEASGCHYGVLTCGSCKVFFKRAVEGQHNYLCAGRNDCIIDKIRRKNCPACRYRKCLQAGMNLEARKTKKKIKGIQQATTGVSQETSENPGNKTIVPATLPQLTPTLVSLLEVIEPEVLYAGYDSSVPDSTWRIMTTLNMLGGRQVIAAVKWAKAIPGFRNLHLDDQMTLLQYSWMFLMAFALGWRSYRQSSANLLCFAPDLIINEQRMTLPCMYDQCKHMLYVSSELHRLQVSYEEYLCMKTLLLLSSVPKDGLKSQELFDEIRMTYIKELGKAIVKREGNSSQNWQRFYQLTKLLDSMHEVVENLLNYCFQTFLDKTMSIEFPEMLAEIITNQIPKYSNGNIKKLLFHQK

As for `Nc1ccc2ccccc2c1S(=O)(=O)O`, the outcome in experiment [1], in experiment [2], in experiment [3], in experiment [4], in [5] and in [6] was inactive. For the same compound, the result in experiment [7], in [8] and in experiment [13] was inactive. Also, the Potency result in experiment [9], in experiment [10], in [11], in [12], in experiment [14] and in experiment [15] was “inactive” in each case.
With `CCN[C@H]1CN(CCCOC)S(=O)(=O)c2sc(S(N)(=O)=O)cc21`, the fluorescence, % of fluorescein in [1] was -0.0786% [at 18.6 µM]. The fluorescence, % of fluorescent control is 0.113% [at 18.6 µM] in [2], -0.021% [at 18.6 µM] in experiment [4], -0.0073% [at 18.6 µM] in [6] and -0.117% [at 18.6 µM] in [8]. Moreover, in experiment [3], the activity change was -0.0447% [at 18.6 µM]. In experiment [5], the fluorescence, % of Rose Bengal was 0.0022% [at 18.6 µM]. The fluorescence, % of fluorescein control in [7] was 0.0136% [at 18.6 µM]. Further, the Potency entry in experiment [9], in experiment [10], in experiment [11], in experiment [12], in experiment [14] and in experiment [15] was “inactive” in each case. In addition, the compound was classed as inactive in experiment [16].
In the case of `Cc1c(-c2ccccc2)oc2c(C(=O)OCCN3CCCCC3)cccc2c1=O`, the fluorescence, % of fluorescein in [1] is -0.0807% [at 18.6 µM]. Besides, the fluorescence, % of fluorescent control in experiment [2] was 0.0764% [at 18.6 µM]; in experiment [4], -0.0474% [at 18.6 µM]; in experiment [6], -0.115% [at 18.6 µM]; in experiment [8], -0.0666% [at 18.6 µM]. Besides, the activity change in experiment [3] is -0.0846% [at 18.6 µM]. The fluorescence, % of Rose Bengal in experiment [5] is -0.137% [at 18.6 µM]. The fluorescence, % of fluorescein control in [7] is 0.0304% [at 18.6 µM]. For the same compound, the Potency entry in experiment [9], in [17], in experiment [10], in experiment [11], in experiment [12] and in experiment [14] was “inactive” in each case. The Potency result in experiment [15] is “inactive”. Further, in [13], the call was inactive.
Turning to `CC(C)C(=O)OC/C=C/c1ccccc1`, the compound was called inactive in experiment [1], in [2], in [3], in [4], in experiment [5] and in [6]. For the same compound, the call in experiment [7], in experiment [8], in experiment [16] and in experiment [13] was inactive. The Potency entry in [17], in [10], in [11], in experiment [12], in experiment [14] and in [15] was “inactive” in each case.
For `CCOc1ccc(NS(=O)(=O)c2ccc(N)cc2)nn1`, the compound was classed as inactive in [1], in [2], in experiment [3], in [4], in [5] and in [6]. Further, the compound was called inactive in [7], in [8] and in experiment [13]. In addition, the Potency result in experiment [9], in experiment [17], in [10], in [11], in [12] and in experiment [14] was “inactive” throughout. Also, in [15], the Potency result was “inactive”.
Regarding `CCCc1c2oc(C(=O)O)cc(=O)c2cc2c(=O)cc(C(=O)O)n(CC)c12`, the result in experiment [1], in experiment [2], in [3], in experiment [4], in [5] and in experiment [6] was inactive. In addition, the compound was called inactive in experiment [7], in [8], in [16] and in experiment [13]. Besides, the Potency entry in experiment [17], in [10], in [11] and in [12] was “inactive” throughout.
For the compound `CC[C@H]1CC[C@H](NCc2cc3c(cc2OC)[C@H]2C[C@H]2C(=O)N3C)[C@H](c2ccccc2)N1`, the call in experiment [1], in experiment [2], in experiment [3], in experiment [4], in experiment [5] and in [6] was inactive. Moreover, the compound was called inactive in [7], in [8], in [16] and in [13]. The Potency entry in experiment [17] is “inactive”. The Potency was 6.86 µM (active) in [10], 4.86 µM (active) in [11], 4.86 µM (active) in [12] and 24.3 µM (active) in experiment [15].
For the compound `CO[C@@]1(NC(=O)CSCC#N)C(=O)N2C(C(=O)O)=C(CSc3nnnn3C)CS[C@@H]21`, the result in experiment [1], in [2], in [3], in experiment [4], in experiment [5] and in [6] was inactive. Besides, the compound was called inactive in experiment [7], in [8] and in experiment [16]. Further, the Potency result in experiment [9], in experiment [10], in [11] and in experiment [12] was “inactive” each time.
For the compound `CCOC(=O)NCCC[Si](OCC)(OCC)OCC`, the compound was classed as inactive in experiment [1], in experiment [2], in experiment [3], in experiment [4], in [5] and in experiment [6]. Besides, the result in experiment [7], in [8], in experiment [16] and in experiment [13] was inactive. The Potency result in [9], in experiment [10], in experiment [11], in experiment [12] and in [15] was “inactive” each time.

These data come from PubChem BioAssay (Tox21).
